Rab9 promoter act: Rab9 promoter activation; Huh7 Rab9 promoter-luciferase reporter, luminescence, 24 h; Potency, µM (series often up to 9.22 µM), inactives show at the top dose activation, negative = inhibition, actives largely listed as activators; hit rate 2.8% among 320,000; AID 485297; also: % of control where 0% means no effect; nearly all actives have a fitted effect of over 60% in size
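Luciferase signal after 10 min detection reagent at ambient indicates Rab9 promoter upregulation; stably transfected Huh7 cells were treated 24 h with compound in DMSO at 37 °C, 5% CO2.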
ELG1 genotox: genotoxicity induction in ELG1-luciferase HEK293T cells; Potency, µM (highest dose often 46 µM), for the others: at the top dose activity change, positive = activation, most hits filed as activators; AID 504466; HEK293T ELG1-luciferase reporter, luminescence, 16 h; hit rate 1.3% among 330,000; also: % of control where 0% means no effect; nearly all actives have a fitted effect of over 60% in size
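DMSO vehicle served as control against compound-treated ELG1-luciferase HEK293T cells; exposure lasted 16 hr at 37 °C and 5% CO2, followed by ONE-Glo luminescence detection after 30 min.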
FLuc counter: counter-screen for miR-21 project: firefly luciferase inhibitors or activators; hit rate 6.9% among 360,000; purified FLuc, Km substrates, luminescence inhibition; Potency, µM (titrated, usually from 57.5 µM), for inactives: top-dose activity change, negative = inhibition, hits mostly inhibitors; AID 588342; P08659;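 also: plate controls were vehicle for no effect and reference inhibitor for full effect; nearly all actives have a fitted effect of over 55% in size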
Target sequence (P08659 whole entry, looked up): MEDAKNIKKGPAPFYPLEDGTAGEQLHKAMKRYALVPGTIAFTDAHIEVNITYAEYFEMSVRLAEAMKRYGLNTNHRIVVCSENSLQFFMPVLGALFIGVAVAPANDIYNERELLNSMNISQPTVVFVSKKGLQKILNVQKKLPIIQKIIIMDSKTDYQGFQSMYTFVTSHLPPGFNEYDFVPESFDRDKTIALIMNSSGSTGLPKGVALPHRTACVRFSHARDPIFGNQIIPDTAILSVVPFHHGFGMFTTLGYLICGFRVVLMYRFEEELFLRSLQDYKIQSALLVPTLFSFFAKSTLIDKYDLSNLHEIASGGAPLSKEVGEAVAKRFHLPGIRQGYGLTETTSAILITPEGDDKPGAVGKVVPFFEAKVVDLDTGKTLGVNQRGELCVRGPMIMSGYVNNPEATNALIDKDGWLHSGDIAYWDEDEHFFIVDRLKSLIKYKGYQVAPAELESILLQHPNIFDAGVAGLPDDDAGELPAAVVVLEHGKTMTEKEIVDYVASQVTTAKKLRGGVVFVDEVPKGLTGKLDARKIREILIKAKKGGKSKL
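Purified P. pyralis luciferase (10nM final) with 10uM D-luciferin and 10uM ATP (Km levels) in 50mM Tris acetate pH 7.5, 10mM Mg acetate, 0.01% Tween-20, 0.05% BSA; qHTS 6-point titration, ~60 µM downward; luminescence read.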
NPC1 prom act: activators of NPC1 promoter | Potency, µM (doses to about 9.22 µM), for the others: top-dose activation, usual class: activators | Huh7 NPC1 promoter luciferase reporter, 24 h | hit rate 2.4% among 320,000; also: % of control where 0% means no effect; nearly all actives have a fitted effect of over 60% in size
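Luminescence from an NPC1 promoter-driven luciferase reporter in stably transfected Huh7 cells was measured after 24 h compound treatment at 37 °C, followed by 10 min ambient incubation with luciferase detection reagent.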
SMN2 splice up: SMN2 splice variant enhancement. HEK293 SMN2-luciferase splicing reporter, luminescence, 30-36 h. Potency, µM (highest dose often 46.1 µM), without a hit: at the top dose activity change, positive = activation, most hits filed as activators. hit rate 2.8% among 210,000; also: % of control where 0% means no effect; nearly all actives have a fitted effect of over 55% in size
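HEK293 cells carry an SMN2 […]–luciferase reporter in which exon 7 inclusion puts luciferase in frame. Cells were plated 10-12 h before compound addition, then incubated 30-36 h at 37C. ONE-Glo luminescence was read; sodium butyrate at 4.5 mM final served as control.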
Luc counter: blocks Kinase-Glo luciferase, a counter-screen artifact | Kinase-Glo luciferase, ATP luminescence, 8 min | AID 1379 | hit rate 0.28% among 200,000 | Potency, µM (doses to about 38.3 µM), inactives show at the top dose activity change, negative = inhibition, hits mostly inhibitors | Q27757; also: % is scaled to controls: 0 for no effect and ±100 for the full control effect; nearly all actives have a fitted effect of over 60% in size
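Inhibition of Kinase-Glo luciferase light generation was assessed at 10 uM ATP in pH 7.2 imidazole buffer, with luminescence measured after eight minutes at ambient temperature.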
Numbers without * were called inactive; [ ] = remark or other dose. In the library only some 7.5% were active in any assay of this set; here they are far more common. Calls follow the shape of the dose curve; as a rule, active = well fitted curve in the direction sought with a large enough effect; inconclusive = small, poorly fitted or top-dose-only effect, or another doubt; inactive = no such curve, though single readings can be large; an effect the other way counts as inactive or inconclusive. Potency is read from the fitted curve at half-maximal effect.

O=P1(O)Oc2c(-c3ccccc3)cc3ccccc3c2-c2c(c(-c3ccccc3)cc3ccccc23)O1 was read as SMN2 splice up -1% and Luc counter -1%.
`CC(=O)c1c(Nc2ccc3c(c2)OCCO3)oc(C)cc1=O` gave Rab9 promoter act -18%, ELG1 genotox inconclusive, FLuc counter 27µM*, NPC1 prom act -1%, SMN2 splice up -6% and Luc counter -3%.
COC(=O)c1ccc(COc2ccc(Cl)cc2)o1 was read as Rab9 promoter act 20%, ELG1 genotox 8%, FLuc counter inconclusive and NPC1 prom act 16%.
O=C(CNC(=O)c1ccccc1F)N/N=C/c1ccc2c(c1)OCO2 was read as Rab9 promoter act inconclusive, ELG1 genotox inconclusive, FLuc counter 17µM* and NPC1 prom act inconclusive.
COc1ccc(CNC(=O)c2cc3c(s2)CS(=O)C3)cc1 (centres undefined) was read as Rab9 promoter act 4%, ELG1 genotox 5%, FLuc counter 2%, NPC1 prom act 1%, SMN2 splice up -12% and Luc counter -4%.
`COC(=O)c1ccc(CNC(=O)Cn2nnnc2CN(C)C(C)C)cc1` gave Rab9 promoter act -10%, ELG1 genotox 2%, FLuc counter -2% and NPC1 prom act -6%.
`C=CCn1c(=NC(=O)c2cccs2)sc2cccc(OC)c21` gave Rab9 promoter act 14%, ELG1 genotox -8%, FLuc counter 15µM* and NPC1 prom act -1%.
COc1cccc2sc(Nc3nc4ccc(NC(C)=O)cc4s3)nc12 was read as Rab9 promoter act 0%, ELG1 genotox -13%, FLuc counter inconclusive, NPC1 prom act 7%, SMN2 splice up -14% and Luc counter -5%.
For CC(O)c1cccc(NC(=O)CCCc2ccccc2)c1 (centres undefined) the results were Rab9 promoter act 29%, ELG1 genotox 4%, FLuc counter -13%, NPC1 prom act 10% and Luc counter -5%.
O=C(O)CC(C(=O)O)N1C(=O)/C(=C/c2ccc(-c3nc4ccccc4s3)o2)SC1=S (centres undefined) was read as Rab9 promoter act -7%, ELG1 genotox 4%, FLuc counter 19µM*, NPC1 prom act 0%, SMN2 splice up 26% and Luc counter 0%.
`Cc1ccc2nc(-c3cccc(NC(=O)c4ccc(Br)o4)c3)oc2c1` gave FLuc counter 2.7µM* and SMN2 splice up 16%.
Screening O=C(NNC(=O)c1ccc(Cl)cc1Cl)c1ccncc1 returned Rab9 promoter act 0%, ELG1 genotox 7%, FLuc counter 13µM*, NPC1 prom act 2%, SMN2 splice up inconclusive and Luc counter 0%.
Screening CCC(=O)Nc1cccc(-c2ccc(N3CCCCC3)nn2)c1 returned Rab9 promoter act 0.45µM*, ELG1 genotox 2.3µM*, FLuc counter 0.54µM* and NPC1 prom act 0.56µM*.
Screening COc1cccc(-c2nc(SCC(=O)NC3CCCC3)c(-c3ccccc3)[nH]2)c1 returned FLuc counter inconclusive and SMN2 splice up -4%.
Screening O=C(CSc1nc2ccccc2[nH]1)NCc1ccco1 returned Rab9 promoter act 13%, ELG1 genotox inconclusive, FLuc counter -13%, NPC1 prom act 8%, SMN2 splice up 16% and Luc counter 1%.
`CCOC(=O)N1CCC(NC(=O)c2ccc3c(c2)N(Cc2cc(C)ccc2C)C(=O)c2ccccc2S3=O)CC1` (centres undefined) gave FLuc counter -1% and SMN2 splice up -19%.

Screens: PubChem, National Center for Advancing Translational Sciences (NCATS)
